GLD-1 TGE inh: GLD-1-TGE RNA interaction inhibition (C. elegans); Q17339; purified GLD-1 + fluorescein TGE RNA, fluorescence polarization; inhibition, % at 5.96 µM; 320,000 compounds, 0.44% hits;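 active means percent inhibition above a per-plate cutoff, the plate mean of test compounds plus 3 SD, cut at about 30% in these data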;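 further: 0% = DMSO wells with GLD-1 and probe and 100% = wells lacking GLD-1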
Target sequence (Q17339 whole entry, looked up): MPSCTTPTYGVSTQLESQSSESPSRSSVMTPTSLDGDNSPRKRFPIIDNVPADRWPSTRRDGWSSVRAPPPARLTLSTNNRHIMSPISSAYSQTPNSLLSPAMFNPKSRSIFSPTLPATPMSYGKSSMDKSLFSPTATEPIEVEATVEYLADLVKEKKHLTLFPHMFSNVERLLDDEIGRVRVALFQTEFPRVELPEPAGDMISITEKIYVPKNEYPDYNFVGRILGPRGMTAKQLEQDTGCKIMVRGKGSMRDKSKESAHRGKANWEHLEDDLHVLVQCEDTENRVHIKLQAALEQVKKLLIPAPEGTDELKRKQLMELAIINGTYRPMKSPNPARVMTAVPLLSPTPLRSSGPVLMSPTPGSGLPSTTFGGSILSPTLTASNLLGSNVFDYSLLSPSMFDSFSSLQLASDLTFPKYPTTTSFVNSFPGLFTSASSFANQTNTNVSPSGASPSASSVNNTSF
MEX-5 binding: C. elegans MEX-5 TCR-2 RNA binding activity; Q9XUB2; MEX-5/FITC-TCR2 RNA binding, fluorescence polarization; hits give low values; activity score (negative = inhibition of binding), % at 10 µM; 300,000 compounds, 0.38% hits; AID 1832;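 active means inhibition past about -25% in most replicates, and total fluorescence under double the plate's negative control median, limit read from the data; inconclusive means replicates evenly split on the limit, or fluorescence at least double controls; inactive means too little inhibition in most replicates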;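 further: 0% = DMSO and -100% = 5 µM competing unlabeled TCR2 RNA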
LANA-H2A inh: blocks KSHV LANA binding to histone H2A/H2B. Q9QR71. cell-free LANA-H2A/H2B peptide, fluorescence polarization. inhibition, % (test concentration not listed). 320,000 compounds, 0.6% hits. AID 2629; in the data active means inhibition mostly above about 10%, no sharp cut-off; inactive means mostly below about 6.7%
MCL1 BIM primary: MCL1-BIM-BH3 interaction inhibition (human); inhibition, % at 10.9 µM; GST-MCL1 / FITC-Bim-BH3 fluorescence polarization; 320,000 compounds, 0.68% hits;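 active means inhibition above the mean inhibition of all tested compounds plus 3 SD, set per campaign, cut at about 40% in these data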;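 further: 0% = DMSO wells and 100% = unlabeled Bim-BH3 peptide control; higher means more loss of mP so more displacement of Bim peptide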
BCLXL inh: blocks human Bcl-xL binding to Bim BH3 peptide; Q07817; GST-Bcl-xL / FITC-Bim BH3 peptide fluorescence polarization; inhibition, % at 10.9 µM; 320,000 compounds, 0.7% hits;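 active means inhibition above the mean of all tested compounds plus 3 SD, cutoff set per campaign, cut at about 30% in these data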;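 further: 0% = DMSO wells and 100% = unlabeled Bim-BH3 peptide competitor; inhibitors lower millipolarization by displacing the labeled peptide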
Yeast superoxide: lowers age-related superoxide in aged yeast cells; superoxide response (% of plate mean), % at 10 µM; 330,000 compounds, 0.18% hits; S. cerevisiae aged cells, superoxide DHE fluorescence; hits give low values;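 active means superoxide response under a set limit, about three screen SD below normal, cut at about 65% in these data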;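 further: yeast aged for seven days with compound at 30 °C before DHE staining; 100% = average MFI of all compound-treated wells on the plate with controls excluded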
Active calls of the source: *; ? = inconclusive; . = not tested or not shown; + = active, no number. An excerpt weighted towards active compounds, which were near 1.9% of everything screened.

SMILES	GLD-1 TGE inh	MEX-5 binding	LANA-H2A inh	MCL1 BIM primary	BCLXL inh	Yeast superoxide
COc1ccc(NC2CCCN(C(=O)CCN3Cc4ccccc4C3=O)C2)cc1 (stereo unspecified)	4	1	21*	5	7	139
Cc1ccc2cc(C)c3nnc(SCc4ccc(C(=O)O)cc4)n3c2c1C	2	-1	2	-4	4	101
Cc1cc(C)cc(NC(=O)COC(=O)c2ccc3c(c2)OCCO3)c1	9	.	12*	0	-1	105
COC(=O)c1ccc(C(=O)OC)c(NC(=O)COC(=O)C2CC2C)c1 (stereo unspecified)	-7	4	21*	4	3	106
O=C(COC(=O)Cc1cccc(C(F)(F)F)c1)Nc1ccc2c(c1)OCCO2	-1	-1	146*	-4	-1	96
O=C(/C=C/c1ccc(Br)cc1)c1ccc(NC2=NCCCS2)cc1	6	1	-4	5	4	77
O=C(NCCc1ccc(Cl)cc1)C1CCC(=O)N(C2CCCCCC2)C1 (stereo unspecified)	1	-2	1	2	135*	97
Cc1ccccc1C1CC(c2ccc(Br)cc2)Nc2nc(N)nn21 (stereo unspecified)	4	0	17*	0	5	122
CC(C)(C)OC(=O)C[C@@H]1C/C=C\C[C@H](CC(=O)N[C@H](CO)Cc2ccccc2)C(=O)N2CCC[C@H]2COC1=O	2	.	-4	.	.	109
CCOC(=O)c1cc(-c2ccccc2)sc1NC(=O)CSc1nncs1	-1	-2	4	1	0	101
CC(O)/C=C/c1cccc[n+]1C (stereo unspecified)	9	.	2	-17	-6	102
COC(=O)C[C@H](NC(=O)Cn1cnc2c(NCc3ccccc3)ncnc21)C(=O)OC	.	.	.	.	.	103
Cc1ccc2nc(N3CCN(C)CC3)c(C=O)c(=O)n2c1	16	-6	-2	38	34*	96
COC(=O)C1=C(O)/C(=C\c2cc(C)n(-c3ccccc3C)c2C)N=C1C	27	1	-1	44*	42*	91
CCc1ccc(C(=O)NNC(=O)CCC2CCCCC2)cc1	3	1	0	4	3	99
Cc1ccc(S(=O)(=O)c2nc(-c3ccccc3F)oc2N2CC(C)OC(C)C2)cc1 (stereo unspecified)	1	3	59*	-3	2	95
Cc1ccc(N2C(=O)C3CCC(C)(C2=O)C3(C)C)cc1C (stereo unspecified)	7	3	5	-2	38*	88
CCCCN(C(=O)CC1CCCCC1)c1c(N)n(CC(C)C)c(=O)[nH]c1=O	-7	.	71*	-9	-3	123
Cc1c(Cl)cnc(NC(=O)COC(=O)C2CC2)c1Cl	11	.	-3	.	.	87
COCc1c(C(=O)Nc2cccc(S(=O)(=O)N3CCCCC3)c2)oc2ccccc12	4	.	4	.	.	101
O=S(=O)(NCCc1ccc(F)cc1)c1ccc(F)cc1Br	.	.	.	.	.	99
O=C(O[C@@H]1Cc2c(O)cc(O)cc2O[C@@H]1c1cc(O)c(O)c(O)c1)c1cc(O)c(O)c(O)c1	.	-84*	.	.	.	.
CN(CC1COc2ccccc2O1)C(=O)c1cccc(S(=O)(=O)N2CCCC2)c1 (stereo unspecified)	-2	.	2	1	1	122
CCc1ccc(OCc2nnc(SCC(=O)NCc3ccco3)o2)cc1	-3	1	-3	-5	54*	97
COC(=O)[C@H](CC(C)C)NC(=O)Cn1cnc2c(SC)nc(N)nc21	9	.	.	.	.	102
SMILES	GLD-1 TGE inh	MEX-5 binding	LANA-H2A inh	MCL1 BIM primary	BCLXL inh	Yeast superoxide
CCOc1ccc(Cc2c(C)[nH]c3ccc(C(=O)O)cc3c2=S)cc1	21	-5	8	31	31*	101
CN1C(=O)c2ccccc2OC1(C)Cc1ccccc1 (stereo unspecified)	0	-1	6	0	6	85
O=C(CCC1CCCC1)NCCS(=O)(=O)N1CCN(c2ccccc2)CC1	-2	2	-2	-2	-1	90
Cc1ccc(-c2ccc(=O)n(CC(=O)NCCN3CCCCC3C)n2)cc1 (stereo unspecified)	12	-1	0	41*	34*	130
O=C(O)c1cc(O)c2c(c1)[C@@H]([C@H]1c3cc(C(=O)O)cc(O)c3C(=O)c3c(O[C@@H]4O[C@H](CO)[C@@H](O)[C@H](O)[C@H]4O)cccc31)c1cccc(OC3O[C@H](CO)[C@@H](O)[C@H](O)[C@H]3O)c1C2=O (stereo partly specified)	30	-100*	19*	114*	97*	112
CCOc1ccc(NC(=O)CN(C)C(=O)c2nc3nc(C)cc(C)n3n2)cc1OCC	2	.	35*	3	-2	177
CCCCn1nc(-c2ccccc2)c2nc3ccccc3nc21	9	?	25*	20	24	108
COc1cccc(CCNc2ccc(N3C(=O)CC(C)C3=O)cc2[N+](=O)[O-])c1 (stereo unspecified)	0	1	-3	12	7	94
Cc1ccc(C)c(N2CCN(C(=O)CCc3nc(-c4cccc(Cl)c4)no3)CC2)c1	.	.	.	.	.	103
CC(=O)c1cc2c(O)c(O)ccc2o1	10	0	3	24	34*	98
CC(NC(=O)c1cccc(S(=O)(=O)N2CCCCCC2)c1)c1ccccc1 (stereo unspecified)	-1	.	.	1	1	89
O=[N+]([O-])c1cc(/C=N\Nc2nccs2)ccc1O	.	-100*	.	.	.	.
COc1cccc(NC(=O)CN(C)C(C)C(=O)NC(=O)NC2CCCCC2)c1 (stereo unspecified)	3	.	7	4	2	128
Cc1ccc2[nH]c3c(c2c1)CN(C(=O)CN1CCSCC1)CC3	.	-12	-29	.	.	.
Cc1noc(C)c1S(=O)(=O)N1CCN(c2ccc([N+](=O)[O-])cc2)CC1	0	2	15*	2	4	94
